Measured values from PubChem BioAssay (NCATS).
Inconclusive results are not listed. A call without a number means that no potency is given here. Calls of active or inactive are those of the source. Calls follow the shape of the dose curve; as a rule, active = well fitted inhibition curve with a large enough effect; inconclusive = small, poorly fitted or top-dose-only effect; inactive = no such curve, though single readings can be large or run the other way.

Each compound was assayed against Retinaldehyde dehydrogenase 3 (Homo sapiens) (UniProt P47895) (assay: qHTS for Inhibitors of the Aldehyde Dehydrogenase Family (ALDH1A3) Primary screen (AID 2061315)). Settings: ALDH inhibition qHTS; series mostly up to 56 µM.

Row | SMILES | Potency
1 | CN(C)c1cccc(-c2nnc(N3CCC(C(N)=O)CC3)s2)c1 | inactive
2 | COc1ccc(C2c3c(N)nc(Cc4ccccc4)nc3Oc3ccc4ccccc4c32)cc1OC (stereo not given) | inactive
3 | CC(C)(C)c1ccc(C(=O)Nc2ccc(-c3nc4ccccc4[nH]3)cc2)cc1 | inactive
4 | Cc1ccc(CNc2ncnc3cc(-c4ccc5c(c4)OCO5)ccc23)o1 | inactive
5 | O=C(NCc1ccc(Oc2ccccc2)cc1)c1nc(-c2cc(Br)c(O)c(Br)c2)no1 | inactive
6 | Oc1ccc(CNc2ccccn2)c2cccnc12 | inactive
7 | CCOC(=O)c1nn(-c2ccc(OC)cc2)c(=O)c2c(N)scc12 | inactive
8 | CN1CCN(c2ccc(CNc3nn4c(=O)c5ccccc5nc4s3)cc2)CC1 | inactive
9 | CC(=O)c1ccc(-c2ccc3ncnc(NCc4ccc(C)o4)c3c2)o1 | inactive
10 | O=C(Cn1nc(-c2ccncc2)ccc1=O)NCCc1ccccc1 | inactive
11 | COc1ccccc1NS(=O)(=O)c1cc(NC(=O)c2ccccc2)ccc1N1CCCC1 | inactive
12 | Nc1ccc(-c2ccnc(NCCCNC(=O)c3c(Cl)cccc3Cl)n2)cc1 | inactive
13 | Cc1ccc(NS(=O)(=O)c2cc3c(cc2-c2ccccc2)NC(=O)CO3)cc1C | inactive
14 | Cc1ccc(N2CCN(C(=S)Nc3cc(C)ccn3)CC2)cc1 | inactive
15 | Cn1ccc2cc(-c3csc(N4CCC(C(N)=O)CC4)n3)ccc21 | inactive
16 | Cc1ccc(N2CCN(S(=O)(=O)c3ccc4c(c3)CC(=O)N4)CC2)cc1 | inactive
17 | Cc1ccc(NS(=O)(=O)c2ccc(-c3ccccc3)cc2)cc1C | inactive
18 | N#Cc1c(-c2ccccc2C(F)(F)F)nc2ccccc2c1NCc1ccc(-c2ccnc(C(F)(F)F)c2)cc1 | inactive
19 | O=C(Cc1ccc(Cl)c(Cl)c1)Nc1ccc(S(=O)(=O)Nc2cccc(O)c2)cc1 | inactive
20 | CS(=O)(=O)c1ccc(C(=O)OCC(=O)N2CCN(Cc3ccccc3)CC2)cc1[N+](=O)[O-] | inactive

Row | SMILES | Potency
21 | O=C(O)c1ccc(O)c2ncc(N3CCCN(CCc4ccncc4)CC3)cc12 | inactive
22 | Cc1cc(/C=C/C#N)cc(C)c1Nc1nc(Nc2ccc3n[nH]nc3c2)c2[nH]cnc2n1 | inactive
23 | COc1cc(O)c(C(CC(=O)N2CC(C)CC(C)C2)c2ccc(C)cc2)c(OC)c1 (stereo not given) | inactive
24 | Cc1cc(NS(=O)(=O)c2cc3c(cc2N[C@@H](C)CO)NC(=O)CC3)ccc1F | inactive
25 | Cc1cccc(CNc2ccnc(-c3ccc4ccccc4c3)n2)c1 | inactive
26 | CC(C)c1ccc(-n2ncc3c(=O)n(CC(=O)Nc4cc(F)ccc4Cl)cnc32)cc1 | inactive
27 | C[C@H](NC(c1ccc(F)cc1)c1ccc2cccnc2c1O)c1ccccc1 (stereo not given in full) | inactive
28 | COc1cc(F)c(S(=O)(=O)N2CCN(S(=O)(=O)c3cccs3)CC2)c(F)c1 | inactive
29 | N#Cc1nc(-c2cccc3ccccc23)oc1Nc1ccccc1 | inactive
30 | Cc1ccsc1CN(C)c1ncnc2ccc(-c3ccc(CO)o3)cc12 | inactive
31 | CN1CCN(c2cccc(Nc3nn4c(=O)c5ccc(Br)cc5nc4s3)c2)CC1 | inactive
32 | Cc1c(P(=S)(c2ccccc2)c2ccccc2)c2ccccc2n1C/C=C/c1ccccc1 | inactive
33 | O=C1CCc2cc(S(=O)(=O)Nc3ccccn3)ccc2N1 | inactive
34 | COc1cccc(CNc2ccc(S(=O)(=O)Nc3cccc4ccccc34)cc2)c1O | inactive
35 | O=C1CCc2cc([S+](=O)([O-])Nc3ccc(N[S+](=O)([O-])c4ccc5c(c4)CCC(=O)N5)cc3)ccc2N1 | inactive
36 | CC(C)(C)OC(=O)N[C@@H](Cc1ccc(O[S+](=O)([O-])c2cccc3cnccc23)cc1)C(=O)N1CCN(Cc2ccccc2)CC1 | inactive
37 | FC(F)(F)c1ccccc1-c1nc(NCc2ccc(-c3ccc4c(c3)OCCO4)cc2)c2ccccc2n1 | inactive
38 | O=C(O)c1ccc(-c2ccc(NC(=O)c3cccs3)cn2)cc1 | inactive
39 | O=C(NCc1nnc(C(=O)Nc2ccc(C(F)(F)F)cc2Cl)o1)c1ccccc1 | inactive
40 | COc1cc(C(N)=O)nc(-c2ccccn2)c1O | inactive
